Assay results from PubChem BioAssay (EPA / NIEHS).
Inconclusive results are not listed. Calls of active or inactive are those of the source. The calls were made as follows: active = hit-call score of the fitted dose curve at least 0.9, where 1 is the maximum; inconclusive = response in the unintended direction; inactive = score below 0.9.

Experiments:
[1] = target: Cellular tumor antigen p53 (Homo sapiens) (UniProt P04637); test: TOX21_p53_BLA_p2_ratio: Tox21 HCT-116 p53 Agonism Beta-lactamase Assay, Ratio, Phase 2 (AID 2283592)
Sequence of Cellular tumor antigen p53 (Homo sapiens) (P04637 whole entry, looked up): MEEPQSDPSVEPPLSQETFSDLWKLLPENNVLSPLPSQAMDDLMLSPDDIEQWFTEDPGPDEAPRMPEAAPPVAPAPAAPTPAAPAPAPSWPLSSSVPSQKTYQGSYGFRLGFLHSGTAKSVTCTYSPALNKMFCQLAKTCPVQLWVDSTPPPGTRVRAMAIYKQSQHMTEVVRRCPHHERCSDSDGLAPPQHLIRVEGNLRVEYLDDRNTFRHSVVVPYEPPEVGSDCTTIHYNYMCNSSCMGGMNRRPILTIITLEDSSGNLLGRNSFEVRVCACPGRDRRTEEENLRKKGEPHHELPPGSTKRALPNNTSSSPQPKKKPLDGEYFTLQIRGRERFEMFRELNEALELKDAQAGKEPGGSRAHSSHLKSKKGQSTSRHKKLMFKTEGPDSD
Method in brief: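 Readout: blue/green (460/530 nm) FRET emission ratio after 2 h CCF4-AM loading at room temperature, excitation 405 nm. HCT116 p53 bla cells, 16 h compound exposure at 37C, 5% CO2; agonist direction fitted against DMSO baseline.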

[2] = TOX21_p53_BLA_p3_viability: Viability Assessment in the Tox21 HCT-116 p53 Agonism Beta-lactamase Assay, Phase 3 (AID 2283593);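 also: cells exposed to compound for 16 h before reading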
Method in brief: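 HCT-116 cells (4000/well) rested 5 h at 37C, then got DMSO compounds by pin tool (217-fold dilution) for 16 h at 37C, 5% CO2. After the bla read, CellTiter-Glo was added and luminescence read at 30 min, room temperature.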

[3] = target: Cellular tumor antigen p53 (Homo sapiens) (UniProt P04637); test: TOX21_p53_BLA_p3_ratio: Tox21 HCT-116 p53 Agonism Beta-lactamase Assay, Ratio, Phase 3 (AID 2283596)
Method in brief: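 Cells were seeded at 4000/well, rested 5 h at 37C, then dosed with DMSO compound solutions (217-fold dilution) for 16 h. CCF4-AM substrate was loaded for 2 h at room temperature, and the 460/530 nm emission ratio was fitted for gain of signal versus DMSO.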

[4] = target: Cellular tumor antigen p53 (Homo sapiens) (UniProt P04637); test: TOX21_p53_BLA_p5_ratio: Tox21 HCT-116 p53 Agonism Beta-lactamase Assay, Ratio, Phase 5 (AID 2283599)
Method in brief: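 HCT-116 cells carrying a p53-inducible beta-lactamase reporter were seeded at 4000 cells/well and dosed after 5 h with compound in DMSO (217-fold dilution). After 16 h at 37C, CCF4-AM substrate was added for 2 h, and the 460/530 nm emission ratio was scored as gain-of-signal versus DMSO.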

[5] = target: Cellular tumor antigen p53 (Homo sapiens) (UniProt P04637); test: TOX21_p53_BLA_p4_ratio: Tox21 HCT-116 p53 Agonism Beta-lactamase Assay, Ratio, Phase 4 (AID 2283601)
Method in brief: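 HCT116 cells carrying an inducible beta-lactamase reporter were plated at 4000 cells/well, rested 5 h, then exposed to compounds in DMSO (217-fold dilution) for 16 h at 37C. CCF4-AM substrate was loaded 2 h at room temperature; 460/530 nm emission ratio scored gain-of-signal versus DMSO.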

[6] = TOX21_p53_BLA_p5_viability: Viability Assessment in the Tox21 HCT-116 p53 Agonism Beta-lactamase Assay, Phase 5 (AID 2283600)
Method in brief: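 ATP luminescence (CellTiter-Glo, 30 min, RT) served as the viability read-out, with loss of signal indicating cytotoxicity. Compounds in DMSO were pinned at a 217-fold dilution onto 4000 cells/well and incubated 16 h, 37C.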

Measured: outcome

C[C@]1(Cn2ccnn2)[C@H](C(=O)O)N2C(=O)C[C@H]2S1(=O)=O
inactive: [1] | [2] | [3] | [4] | [5]

O=C(O)[C@@H]1[C@H]2C[C@H]3c4[nH]c5ccccc5c4CCN3C[C@@H]2CC[C@@H]1O
inactive: [1] | [2] | [3] | [4] | [5]

CC(C(=O)O)c1cccc(Oc2ccccc2)c1 (centres undefined)
inactive: [1] | [2] | [3] | [4] | [6] | [5]

CCCCCCCCCCCCCCCCCCO
inactive: [1] | [2] | [3] | [4] | [5]

CCCCC(C)(O)C/C=C/[C@H]1[C@H](O)CC(=O)[C@@H]1CCCCCCC(=O)OC (some centres undefined)
inactive: [1] | [2] | [3] | [4] | [5]

CO/N=C(\C(=O)N[C@@H]1C(=O)N2C(C(=O)O)=C(CSc3cnns3)CS[C@H]12)c1csc(N)n1
inactive: [1] | [2] | [3] | [4] | [5]

CC(C)(C)C(=O)OCOC(=O)[C@@H]1N2C(=O)[C@@H](NC(=O)[C@H](N)c3ccccc3)[C@H]2SC1(C)C
inactive: [1] | [2] | [3] | [4] | [5]

C=C(C)c1ccccc1
inactive: [1] | [2] | [3] | [4] | [6] | [5]

CC(S)C(C)S (centres undefined)
inactive: [1] | [2] | [3] | [4] | [6] | [5]

CCC(c1ccccc1)c1noc(CCN(CC)CC)n1 (centres undefined)
inactive: [1] | [2] | [3] | [4] | [5]

Cc1cc(C(C)(C)C)cc(C)c1CC1=NCCN1
inactive: [1] | [2] | [3] | [4] | [6] | [5]
